Rows were chosen to be rich in hits. Some 6.5% of all compounds tested hit in one or more screens of this group.
Marburg entry inh = blocks Marburg virus binding to or entry into cells. hit rate 1.8% among 300,000. Marburg virus pseudotyped entry inhibition, cell reporter. Potency, µM (highest dose often 37.8 µM), for the others: top-dose activity change, negative = inhibition, most hits filed as inhibitors; calls by dose curve; tested in HEK293 cells; note: potency is the fitted concentration of half-maximal effect
FMDV inh = antivirals against foot and mouth disease virus | FMDV antiviral cell-based qHTS | Potency, µM (top dose mostly 57.9 µM), inactives show at the top dose activity change, negative = inhibition, actives largely listed as inhibitors | hit rate 1.2% among 410,000; calls by dose curve; tested in HEK293T cells; note: read-out not given here; potency is the fitted concentration of half-maximal effect; nearly all actives have a fitted effect of over 45% in size
VACV mCherry inh = inhibitors of vaccinia virus infection (mCherry reporter signal); Potency, µM (doses to about 36.5 µM), for inactives: top-dose activity change, negative = inhibition, usual class: inhibitors; hit rate 0.63% among 310,000; AID 720579; Vaccinia virus mCherry reporter infection, fluorescence; calls by dose curve; tested in A549 cells; note: potency is the fitted concentration of half-maximal effect; nearly all actives have a fitted effect of over 35% in size
Vaccinia Venus = inhibitors of vaccinia virus (Venus reporter); Vaccinia virus Venus reporter expression, fluorescence; Potency, µM (highest dose often 36.5 µM), for inactives: top-dose activity change, negative = inhibition, most hits filed as inhibitors; hit rate 0.46% among 330,000; AID 720580; calls by dose curve; tested in A549 cells; note: potency is the fitted concentration of half-maximal effect; nearly all actives have a fitted effect of over 30% in size
HCMV inh = inhibitors of human cytomegalovirus; activity change, negative = inhibition, % at 57.5 µM; HFF cells, HCMV-luciferase reporter, 72 h; active compounds read low; hit rate 4.5% among 410,000; AID 1259415; in the data active = activity change below about -60%; inconclusive = no clear call, values can overlap the other calls; inactive = above about -39%
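Two-dose cell screen: HFF monolayers treated with compounds and infected with luciferase-expressing HCMV at 1 PFU/cell, 72 h at 37C, then lysed for luciferase measurement.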
LASV entry inh = inhibitors of Lassa virus binding or cell entry; Lassa virus pseudotype entry inhibition, cell reporter; Potency, µM (doses to about 37.9 µM), for inactives: at the highest dose activity change, negative = inhibition, most hits filed as inhibitors; hit rate 1.2% among 300,000; calls by dose curve; tested in HEK293 cells; note: potency is the fitted concentration of half-maximal effect; nearly all actives have a fitted effect of over 50% in size
The depositor's hits bear a star; i = inactive; ? = inconclusive; nt = no result given; + = active, no number; [ ] = dose if it differs, or a comment. % is set by controls: 0 for no effect and ±100 for the full control effect.

SMILES | Marburg entry inh | FMDV inh | VACV mCherry inh | Vaccinia Venus | HCMV inh | LASV entry inh
S=C(NCc1ccccc1)NCc1ccccc1 | 6% | nt | -12% | -4% | ? | 2%
CN=C(NC#N)Nc1ccc(C2=NNC(=O)C[C@@H]2C)cc1 | 23% | nt | nt | nt | nt | nt
C[C@H](O)[C@@H]1C(=O)N2CCc3c([nH]c4ccccc34)[C@@H]2C[C@@H]1N(C)C(=O)Nc1cc(Cl)cc(Cl)c1 | nt | ? | 13µM* | ? | -6 | nt
O=c1c(CCc2ccccc2)nc2cnc(Oc3cccc(Cl)c3)nc2n1C[C@H]1CCCO1 | nt | 6% | nt | nt | nt | nt
CCCNC(=O)N1[C@@H]2CN(C(=O)Nc3ccccc3)c3ccccc3[C@@H]2[C@@H]1CO | nt | nt | nt | nt | -23 | nt
COCC(=O)Nc1nc(-c2ccc(-c3ccccc3)cc2)cs1 | 4% | -2% | -31% | ? | 5 | ?
COc1cccc(-c2nc3cc4c(cc3cc2CN(C(=O)c2csc(C)n2)C2CC2)CCC4)c1OC | nt | 14µM* | ? | -24% | nt | nt
COc1cc(C=C2CCCC(=Cc3ccc(OCC4CO4)c(OC)c3)C2=O)ccc1OCC1CO1 (stereo unspecified) | nt | 11µM* | ? | ? | -68* | nt
COc1ccc(C2=CC(=O)C[C@H](c3ccc(F)cc3)C2)cc1F | nt | -13% | ? | -15% | -18 | nt
CCOC(=O)C1=C[C@@H](C(C)(C)C)N(S(=O)(=O)c2ccc(C)cc2)[C@H]1c1ccc(Cl)c(Cl)c1 | nt | ? | i | -5% | -88* | nt
Cc1cc(C)c2nc(N3CCC(C(=O)NCCCN4CCCCC4)CC3)sc2c1 | ? | ? | nt | nt | -103* | ?
CCN(C(=O)c1ccc(NC(=O)Cc2ccccc2)cc1)c1ccccc1 | 3% | -18% | -22% | -12% | -67* | -24%
Cc1cc(F)ccc1-n1nnc(C(N)=O)c1C | 7%[46.1 µM] | 0% | -2% | 1% | 8 | 1%[46.1 µM]
CC(=O)OCCN(C)c1cc(SC(C)C)c2nonc2c1[N+](=O)[O-] | -2% | -17% | i | -7% | ? | 2%
CCOC(=O)c1ccc(NC(=O)C2CCCN(c3ccc(Sc4ccc(C)cc4)nn3)C2)cc1 (stereo unspecified) | ? | 11% | -20% | -19% | -20 | 6.3µM*
C#CCN1CC(COc2ccccc2)Oc2cccc(Oc3ccc(OC)cc3)c2S1(=O)=O (stereo unspecified) | nt | nt | nt | nt | -20 | nt
CCOc1cc(C(=O)Nc2ccc3nc(N4CCN(C)CC4)cc(C)c3c2)cc(OCC)c1OCC | 5.6µM* | -29% | i | -23% | -66* | -20%[46.1 µM]
CN(CCc1ccccc1)C(=O)c1ccc(NC(=O)Cc2ccc(NC(=O)C3CCN(C(=O)C4CC4)CC3)cc2)cc1 | nt | -11% | i | -18% | ? | nt
COC(=O)c1ccc(NC(=O)CSc2nc3ccc(N4C(=O)C5C6C=CC(C6)C5C4=O)cc3s2)cc1 (stereo unspecified) | ? | 14µM* | ? | 7.1µM* | -64* | ?
Cc1ccc(C)c(C(=O)CN2C(=O)c3ccccc3C2=O)c1 | -3%[46.1 µM] | 17% | -22% | -3% | -14 | 0%[46.1 µM]
c1coc(-c2ccccc2CN2CCOc3ccc(CN4CCOCC4)cc3C2)c1 | nt | 0% | -8% | -5% | nt | nt
CC(=O)/C(N=Nc1ccc2c(c1)OCO2)=C(\C)O | ? | 37% | i | -10% | 10 | -3%
Cc1cc(C)nc(N/N=C2/CCCC/C2=C\c2ccccc2)n1 | ? | -22% | ? | -29% | -113* | nt
CCOC(=O)c1sc2ncn(CC(=O)Nc3ccc(OCC)cc3)c(=O)c2c1C | -18%[46.1 µM] | 9% | -19% | -18% | -3 | ?
CN1CCN(CC(O)COC(c2ccc(Cl)cc2)c2ccc(Cl)cc2)CC1 (stereo unspecified) | nt | -19% | nt | nt | -80* | nt
SMILES | Marburg entry inh | FMDV inh | VACV mCherry inh | Vaccinia Venus | HCMV inh | LASV entry inh
CCOC(=O)c1ccc(N2C(=O)c3[nH]nc(-c4ccccc4)c3C2c2ccc(CC)cc2)cc1 (stereo unspecified) | ? | ? | ? | ? | -105* | ?
O=C(CCc1nc2ccccc2s1)N1CCOc2ccc(CN3CCc4sccc4C3)cc2C1 | nt | 2% | -16% | 0% | nt | nt
COc1c(C)cc(C(=O)C2CCCN(Cc3c(C)n(C)n(-c4ccccc4)c3=O)C2)cc1C (stereo unspecified) | ? | 4% | -10% | -3% | -71* | -6%
CC(C)(C)n1ncc2c(=O)n(Cc3cccc(Cn4cnc5c(cnn5C(C)(C)C)c4=O)c3F)cnc21 | nt | 11µM* | nt | nt | -88* | nt
CCOC(=O)CSC1=NC(=O)/C(=C\c2ccc(OC(C)=O)cc2)S1 | 8.2µM* | 22% | nt | nt | 113 | ?
c1cncc(CNc2ncnc3ccc(-c4ccoc4)cc23)c1 | nt | 0% | nt | nt | -83* | nt

Screening results deposited in PubChem BioAssay by National Center for Advancing Translational Sciences (NCATS).
